# In PubChem BioAssay (NCATS):
# Records with an inconclusive call do not appear. A call without a number means that no potency is given here. Values without a mark were called inactive. Activity calls are given as the source filed them. The call rests on the fitted dose curve; in most records, active means well fitted inhibition curve with a large enough effect; inconclusive means small, poorly fitted or top-dose-only effect; inactive means flat fitted curve, though single readings scatter.
# Legend:
# [1] = qHTS profiling for inhibitors of Plasmodium falciparum proliferation (AID 504749); further: nearly all actives have a fitted effect of over 60% in size; details: P. falciparum in erythrocytes, SYBR Green DNA, 72 h
# Procedure, shortened: (§1)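 SYBR Green fluorescence of parasite DNA, read after lysis and overnight dark incubation, measured growth over 72 h in erythrocyte culture at 0.3% parasitemia and 2.5% hematocrit. Data normalised to DMSO and 0.29 uM artemisinin, with plate-drift correction.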
# 3D7 = experiment: as above; details: P. falciparum in erythrocytes, SYBR Green DNA, 72 h; series mostly up to 28.7 µM
# Procedure, shortened: as §1
# 7G8 = experiment: as above; details: P. falciparum in erythrocytes, SYBR Green DNA, 72 h; series mostly up to 28.7 µM
# Procedure, shortened: as §1
# AA1029 = experiment: as above; details: P. falciparum in erythrocytes, SYBR Green DNA, 72 h; series mostly up to 28.7 µM
# Procedure, shortened: as §1
# AS120 = experiment: as above; details: P. falciparum in erythrocytes, SYBR Green DNA, 72 h; series mostly up to 28.7 µM
# Procedure, shortened: as §1
# ATS189 = experiment: as above; details: P. falciparum in erythrocytes, SYBR Green DNA, 72 h; series mostly up to 28.7 µM
# Procedure, shortened: as §1
# ATS95 = experiment: as above; details: P. falciparum in erythrocytes, SYBR Green DNA, 72 h; series mostly up to 28.7 µM
# Procedure, shortened: as §1
# C2A = experiment: as above; details: P. falciparum in erythrocytes, SYBR Green DNA, 72 h; series mostly up to 28.7 µM
# Procedure, shortened: as §1
# CP185 = experiment: as above; details: P. falciparum in erythrocytes, SYBR Green DNA, 72 h; series mostly up to 28.7 µM
# Procedure, shortened: as §1
# [2] = at 12.8 µM (top of the series), parasite line A
# [3] = at 12.8 µM (top of the series), parasite line B
# [4] = at 28.7 µM (top of the series), parasite line A
# [5] = at 28.7 µM (top of the series), parasite line B
# Potency means the concentration at half of the fitted maximal effect.
SMILES,"activity, negative = inhibition [1, 2]","activity, negative = inhibition [1, 3]",Potency (3D7),Potency (7G8),Potency (AA1029),Potency (AS120),Potency (ATS189),Potency (ATS95),Potency (C2A),Potency (CP185),"activity, negative = inhibition [1, 4]","activity, negative = inhibition [1, 5]",Potency ([1]; parasite line A),Potency ([1]; parasite line B)
COc1cc(C(=O)NCc2ccc(OCCN(C)C)cc2)cc(OC)c1OC,-2.54%,-4.52%,inactive,inactive,inactive,inactive,inactive,inactive,inactive,inactive,,,,
CC(=O)NCCCCCC(=O)O,,,inactive,inactive,inactive,inactive,inactive,inactive,inactive,inactive,7.94%,13.3%,,
O=C(O)c1ccc(S(=O)(=O)N(Cl)Cl)cc1,,,inactive,inactive,inactive,inactive,inactive,inactive,inactive,inactive,-4.58%,5.75%,,
CC(=O)Nc1ccc(OC(=O)c2ccccc2OC(C)=O)cc1,,,inactive,inactive,inactive,inactive,inactive,inactive,inactive,inactive,-24.5%,5.15%,,
COc1ccc(-c2cc(C(F)F)nn2-c2ccc(S(N)(=O)=O)cc2)cc1F,,,inactive,inactive,inactive,inactive,inactive,inactive,inactive,inactive,1.08%,-0.185%,,
CCOC(=O)c1c(N)sc2c1CCN(Cc1ccccc1)C2,,,11.2 µM (active),6.31 µM (active),5.01 µM (active),8.91 µM (active),7.94 µM (active),8.91 µM (active),11.2 µM (active),5.01 µM (active),,,10 µM (active),5.01 µM (active)
c1ccc(CC2=NCCN2)cc1,-1.06%,-2.59%,inactive,inactive,inactive,inactive,inactive,inactive,inactive,inactive,,,,
O=C1C(CCS(=O)c2ccccc2)C(=O)N(c2ccccc2)N1c1ccccc1 (centres undefined),-4.48%,5.16%,inactive,inactive,inactive,inactive,inactive,inactive,inactive,inactive,,,,
CCC1Nc2cc(Cl)c(S(N)(=O)=O)cc2S(=O)(=O)N1 (centres undefined),,,inactive,inactive,inactive,inactive,inactive,inactive,inactive,inactive,11%,6.74%,,
N=C(N)N1CCc2ccccc2C1,,,inactive,inactive,inactive,inactive,inactive,inactive,inactive,inactive,15.6%,0.433%,,
CN(C)CCC[C@@]1(c2ccc(F)cc2)OCc2cc(C#N)ccc21,,,inactive,inactive,,inactive,inactive,inactive,inactive,inactive,3.06%,6.35%,,
O=S(=O)(O)c1ccc(O)cc1,,,inactive,inactive,inactive,inactive,inactive,inactive,inactive,inactive,4.42%,-3.84%,,
O=C(Nc1cccc(C2=NCCN2)c1)Nc1cccc(C2=NCCN2)c1,,,10 µM (active),0.398 µM (active),7.08 µM (active),2.82 µM (active),2.82 µM (active),5.01 µM (active),5.01 µM (active),4.47 µM (active),,,8.91 µM (active),11.2 µM (active)
CNCCc1ccccn1,6.01%,8.04%,inactive,inactive,inactive,inactive,inactive,inactive,inactive,inactive,,,,
O=C1C(=O)c2ccccc2C(O)=C1C1CCC(c2ccc(Cl)cc2)CC1 (centres undefined),,,0.0032 µM (active),0.0011 µM (active),0.0032 µM (active),0.004 µM (active),0.0028 µM (active),0.004 µM (active),0.0079 µM (active),0.0035 µM (active),,,0.0014 µM (active),0.0032 µM (active)
C#C[C@]1(O)CC[C@H]2[C@@H]3CCC4=Cc5oncc5C[C@]4(C)[C@H]3CC[C@@]21C,,,inactive,inactive,inactive,inactive,inactive,inactive,inactive,inactive,-28.2%,-11.7%,,
NCCNC(=O)c1ccc(Cl)cn1,,,inactive,inactive,inactive,inactive,inactive,inactive,inactive,inactive,-3.24%,-5.67%,,
Cc1cccc(C)c1NC(=O)CN1CCCCCC1,,,inactive,inactive,inactive,inactive,inactive,inactive,inactive,inactive,14.8%,4.72%,,
O=C(O)CCNC(=O)c1ccccc1,,,inactive,inactive,inactive,inactive,inactive,inactive,inactive,inactive,0.623%,11.8%,,
CCN(CC)CCNC(=O)c1cc(Br)c(N)cc1OC,,,inactive,inactive,inactive,inactive,inactive,inactive,inactive,inactive,1.38%,3.74%,,
